Screening data: PubChem BioAssay, National Center for Advancing Translational Sciences (NCATS)
Tau fluor cs: counter-screen for tau fibril formation inhibitors | tau K18 P301L Alexa594 fluorescence, heparin fibrillization | Potency, µM (top dose mostly 57.7 µM) | 280,000 tested, 0.93% active | AID 1463; also: nearly all actives have a fitted effect of over 55% in size
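Human tau K18 P301L (15 uM unlabeled, 0.24 uM Alexa 594-labeled) in 100 mM sodium acetate pH 7 with 20 uM heparin, 6 hr at 37 C. ThT 30 uM added, 1 hr ambient; Alexa 594 FP and total fluorescence read at 555/632 nm.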
Tau fibril ThT: blocks human tau fibril formation measured by thioflavin T; AID 1460; Potency, µM (titrated, usually from 57.4 µM), hits mostly inhibitors; recombinant tau K18 P301L, heparin-induced fibrillization, ThT fluorescence; 270,000 tested, 2.1% active; P10636; also: nearly all actives have a fitted effect of over 55% in size
Target sequence (P10636 561-689 P618L limits assumed): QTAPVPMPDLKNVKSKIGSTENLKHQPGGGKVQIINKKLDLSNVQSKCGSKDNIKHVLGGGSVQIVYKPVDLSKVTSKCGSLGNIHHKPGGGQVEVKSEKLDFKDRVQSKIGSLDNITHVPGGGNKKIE
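ThT emission at 510 nm, taken 1 hr after adding 30 uM dye, quantifies aggregates formed when 20 uM heparin acts on human tau K18 P301L for 6 hr at 37 C.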
VP16 counter: inhibits Gal4-VP16 luciferase reporter, ROR gamma counter-screen | Drosophila S2 Gal4-VP16 UAS-luciferase, luminescence, 20 h | Potency, µM (top dose mostly 53.6 µM), usual class: inhibitors | 310,000 tested, 3.5% active | AID 2546;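 also: Gal4-VP16 expression switched on by copper sulfate through the metallothionein promoter; nearly all actives have a fitted effect of over 50% in size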
RORg inh: blocks mouse ROR gamma transcriptional activity; P51450; Drosophila S2 Gal4-RORgamma UAS-luciferase reporter, 20 h; Potency, µM (highest dose often 53.6 µM), hits mostly inhibitors; 310,000 tested, 5.4% active; AID 2551; also: nearly all actives have a fitted effect of over 60% in size
Target sequence (P51450 whole entry, looked up, the tested form may be a part): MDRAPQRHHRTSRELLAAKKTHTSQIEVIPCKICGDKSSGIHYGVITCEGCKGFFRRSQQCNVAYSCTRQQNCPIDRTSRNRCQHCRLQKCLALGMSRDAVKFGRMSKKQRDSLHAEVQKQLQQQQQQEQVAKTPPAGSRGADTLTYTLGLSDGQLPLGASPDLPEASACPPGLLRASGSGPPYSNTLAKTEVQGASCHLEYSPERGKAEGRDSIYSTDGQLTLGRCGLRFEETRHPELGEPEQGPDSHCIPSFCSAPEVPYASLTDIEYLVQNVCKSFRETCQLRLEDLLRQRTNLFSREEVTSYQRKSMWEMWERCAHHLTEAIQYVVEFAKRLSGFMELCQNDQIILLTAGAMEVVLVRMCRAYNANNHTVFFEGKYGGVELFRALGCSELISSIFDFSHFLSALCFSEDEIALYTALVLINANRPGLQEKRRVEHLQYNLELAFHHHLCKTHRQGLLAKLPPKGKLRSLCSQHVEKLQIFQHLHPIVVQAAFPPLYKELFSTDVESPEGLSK
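Drosophila S2 cells stably expressing Gal4-DBD/mouse RORγ fusion under metallothionein promoter plus UAS-luciferase; compound 1 h, then 700 uM CuSO4 induction for 20 h at ambient temperature; inhibition read as reduced luminescence.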
Tau FP inhib: tau fibrillization inhibition (FP). 280,000 tested, 0.39% active. Potency, µM (doses to about 57.7 µM), usual class: inhibitors. K18 P301L tau heparin fibrillization, Alexa594 FP, 6 h. AID 1468; also: nearly all actives have a fitted effect of over 55% in size
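FP of Alexa 594-tau after heparin (20 uM) induction. Substrate: human K18 P301L, 15 uM unlabeled, 0.24 uM labeled. Buffer 100 mM sodium acetate pH 7. 6 hr, 37 C.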
Each line names hits and unclear results; the compound was inactive in the other large screens; [ ] = remark or other dose. Hits are enriched below; roughly 7.3% of the tested compounds scored in any of these assays. Calls follow the shape of the dose curve; as a rule, active = well fitted curve in the direction sought with a large enough effect; inconclusive = small, poorly fitted or top-dose-only effect, or another doubt; inactive = no such curve, though single readings can be large; an effect the other way counts as inactive or inconclusive.

COc1cccc2sc(N(Cc3cccnc3)C(=O)c3ccc4c(c3)OCCO4)nc12	none (no result: VP16 counter, RORg inh)
COc1ccc(-c2nc(CS(=O)CC(=O)NCc3ccc4c(c3)OCO4)c(C)o2)cc1 (configuration not stated)	Tau fibril ThT inconclusive, RORg inh 11µM
COc1ccc(-n2c(=O)c(-c3cccs3)nc3cnc(N4CCNCC4)nc32)cc1	VP16 counter 10µM, RORg inh inconclusive (no result: Tau fluor cs, Tau fibril ThT, Tau FP inhib)
N#Cc1c(NC(=S)NC(=O)c2ccccc2)sc2c1CCCC2	VP16 counter 10µM, RORg inh 6.31µM
CCCC(=O)NC(=S)Nc1ccc(N2CCOCC2)c(Cl)c1	VP16 counter inconclusive, RORg inh 12.6µM
CC(=O)Nc1ccc(N2C(C(C)=O)=NN(c3ccccc3)C2c2cccs2)cc1 (configuration not stated)	Tau fluor cs 25µM[quencher], Tau fibril ThT inconclusive, RORg inh inconclusive
COc1cc2nc(CCc3ccccc3)oc(=O)c2cc1OC	none
O=C(O)c1c(-c2ccccc2)oc2ccc(O)cc12	none (no result: Tau fluor cs, Tau fibril ThT, Tau FP inhib)
COc1ccc(-c2c(C)c3ccc(O)c(CN4CCCC(C)C4)c3oc2=O)cc1OC (configuration not stated)	none (no result: VP16 counter, RORg inh)
CCc1nccn1-c1cc(C(C)(C)C)nc2c(-c3ccc(Cl)cc3)cnn12	Tau fibril ThT inconclusive
COc1cccc(/C=N/Nc2nc(Nc3ccccc3)nc(-n3nc(C)cc3C)n2)c1O	Tau fluor cs inconclusive, Tau fibril ThT inconclusive, VP16 counter 2.5µM, RORg inh 1.1µM
Cc1ccc(C)c(-n2c(-c3cccnc3)n[nH]c2=S)c1	RORg inh 10µM
COc1ccc(CCNC(=O)CSc2cn(CCNC(=O)c3c(F)cccc3F)c3ccccc23)cc1OC	Tau fibril ThT inconclusive (no result: VP16 counter, RORg inh)
Cn1c(/C=C/c2ccc([N+](=O)[O-])o2)nc2ccccc2c1=O	Tau fluor cs inconclusive, Tau fibril ThT inconclusive, VP16 counter 6.3µM, RORg inh 6.3µM
Cn1ncc(Cl)c1C(=O)Nc1nc2ccc(Cl)cc2s1	Tau fibril ThT inconclusive, VP16 counter inconclusive, RORg inh 11.2µM
Fc1ccc(Oc2nc(-c3ccccn3)nc3ccccc23)cc1	VP16 counter 2.5µM, RORg inh 0.71µM
CC(=O)c1ccccc1OC(=O)c1ccc([N+](=O)[O-])o1	Tau fibril ThT 7.94µM, Tau FP inhib inconclusive
COCCCNC(=S)N/N=C/c1ccc(N(C)C)cc1	Tau fibril ThT inconclusive, VP16 counter 7.08µM, RORg inh 2.82µM
CCC(CC)C(=O)Nc1cc(-c2cccc(C)c2)nn1-c1ccccc1	none (no result: VP16 counter, RORg inh)
CNC(=O)c1[nH]cnc1C(=O)Nc1ccccc1C	VP16 counter 7.9µM, RORg inh 11µM
Cc1ccc(-c2onc3ccc(C=O)cc23)cc1	Tau fluor cs inconclusive, Tau fibril ThT 25µM, Tau FP inhib inconclusive
NS(=O)(=O)c1ccc(NC(=S)NNC(=O)CCC(=O)Nc2ccccc2Cl)cc1	none (no result: Tau fluor cs, Tau fibril ThT, Tau FP inhib)
COc1ccc(CN(C)C(C)C(=O)Nc2ccc(S(=O)(=O)N3CCCC3)cc2)c(OC)c1OC (configuration not stated)	none
CCOc1cc2[nH]c(=S)n(CC3CCCN3CC)c(=O)c2cc1OCC (configuration not stated)	RORg inh 10µM
CCCCC(=O)Nc1nc2ccc(C(=O)OC)cc2s1	VP16 counter inconclusive, RORg inh 8.91µM
COc1cc(-c2oc3cc(O)cc(O)c3c(=O)c2OC[C@@H]2OC(O[C@@H]3O[C@@H](C)[C@H](O)[C@@H](O)[C@H]3O)[C@@H](O)[C@H](O)[C@@H]2O)ccc1O (some centres not stated)	none (no result: Tau fluor cs, Tau fibril ThT, Tau FP inhib)
O=C(c1cccc(F)c1)N1CCC2(CC1)CN(c1ncccn1)C2	none (no result: Tau fluor cs, Tau fibril ThT, Tau FP inhib)
Cc1cc(N/C=C/C(=O)c2cccs2)ccc1F	Tau fibril ThT inconclusive
CC(C)(C)OC(=O)NCCCC1=CC2=CC(=O)C(C)(OC(=O)c3cnc4ccccc4n3)C(=O)C2=CO1 (configuration not stated)	none
O=C(Cc1ccccc1)Nc1sc2c(c1C(=O)Nc1ccc(Br)cc1)CCCC2	none (no result: VP16 counter, RORg inh)
CC(C)C(=O)NC(c1ccco1)c1ccc2cccnc2c1O (configuration not stated)	VP16 counter 5µM, RORg inh 2.8µM
Cc1ccccc1Nc1nnc(-c2ccc(C)c(S(=O)(=O)N3CCCCC3)c2)c2ccccc12	Tau fibril ThT inconclusive (no result: VP16 counter, RORg inh)
Cc1ccn2c(NCc3ccccc3)c(-c3cccs3)nc2c1	Tau fluor cs inconclusive, Tau fibril ThT inconclusive, VP16 counter inconclusive, RORg inh 14.1µM
CCOc1ccc(NS(=O)(=O)c2ccc(C(=O)N(C)CCc3ccc(OC)c(OC)c3)cc2)cc1	VP16 counter 7.1µM, RORg inh inconclusive (no result: Tau fluor cs, Tau fibril ThT, Tau FP inhib)
C=CCNC(=S)NNc1nc(N2CCCC2)nc(N2CCCC2)n1	VP16 counter 18µM, RORg inh 2.2µM (no result: Tau fluor cs, Tau fibril ThT, Tau FP inhib)
Cc1ccc(NC(=S)NNC(=O)c2nn(C)c(C)c2Cl)cc1	none
CC(C)c1nnc(NC(=O)c2sc3ccccc3c2Cl)s1	Tau fibril ThT inconclusive, VP16 counter inconclusive, RORg inh 8.91µM
COC(=O)CC1C(=O)NCCN1C(=S)NC(=O)c1ccccc1[N+](=O)[O-] (configuration not stated)	none
COc1ccc(C(=O)N/N=C(\c2ccccc2)c2ccccn2)cc1	Tau fibril ThT inconclusive, VP16 counter 0.5µM, RORg inh 0.71µM
COc1ccc(-c2nc3cnc(OC)nc3n(Cc3cccc(OC)c3)c2=O)cc1	none (no result: Tau fluor cs, Tau fibril ThT, Tau FP inhib)
COC(=O)[C@@H](Cc1c[nH]c2ccccc12)NC(=O)c1ccc2c(c1)OCO2	VP16 counter inconclusive, RORg inh 8.91µM (no result: Tau fluor cs, Tau fibril ThT, Tau FP inhib)
Cc1cccc2c(-c3ccccc3)cc(=O)[nH]c12	none
COc1cccc(CN(C)Cc2nc3cc(C(F)(F)F)ccc3c(=O)[nH]2)c1	RORg inh 2µM
N#CC1=C(N)C(C#N)(C#N)C(c2ccc[nH]2)C2CCCC=C12 (configuration not stated)	Tau fluor cs inconclusive, Tau fibril ThT 14.1µM, RORg inh inconclusive, Tau FP inhib inconclusive
COc1cc(/C=N/NC(=O)CCn2c3ccccc3c3ccccc32)ccc1O	Tau fluor cs 25.1µM[quencher], Tau fibril ThT inconclusive, RORg inh inconclusive
CN(C(=O)CN1C(=O)/C(=C/c2ccccc2F)SC1=S)C1CCS(=O)(=O)C1 (configuration not stated)	none (no result: Tau fluor cs, Tau fibril ThT, Tau FP inhib)
CC(=O)c1c(C)n(CCc2ccc(Cl)cc2)c2ccc(O)cc12	none (no result: Tau fluor cs, Tau fibril ThT, Tau FP inhib)
CCNc1ccccc(C(=O)/C=C/c2ccc3c(c2)OCO3)c1=O	Tau fluor cs inconclusive, Tau fibril ThT 14µM, VP16 counter inconclusive, RORg inh 7.9µM, Tau FP inhib inconclusive
c1csc(-c2nc3ccccn3c2NC2CCCCC2)c1	RORg inh 10µM
COc1cccc(N=Nc2ccc3ccccc3c2O)c1	VP16 counter inconclusive, RORg inh 8.9µM (no result: Tau fluor cs, Tau fibril ThT, Tau FP inhib)
Cc1cc(Nc2ccc([N+](=O)[O-])cc2)nc2ccccc12	Tau fluor cs inconclusive, Tau fibril ThT inconclusive, RORg inh inconclusive
Nc1nc(-c2ccccn2)nc(N)c1Cc1c(F)cccc1Cl	VP16 counter 11µM, RORg inh 2.8µM
COc1cc(C(=O)Nc2ccc(NC(=O)c3ccccc3)nc2)cc(OC)c1OC	none (no result: Tau fluor cs, Tau fibril ThT, Tau FP inhib)
c1ccc(C(c2ccccc2)N2CC3(CCNCC3)C2)cc1	none (no result: Tau fluor cs, Tau fibril ThT, Tau FP inhib)
